Measured values: PubChem BioAssay AID1159580 (chemical genetic matrix, 2015)
“And” between values parts separate entries of the source, which are not always exact repeats. Equal entries are not always repeated. Screen size: about 5,500 compounds; about 2,000 (36%) were called active. Inconclusive results (about 18%) are left out. Cut-off read from the data, not from the text of the source: active = normalized growth mostly below about 0.91 (no sharp cut-off); inconclusive = no clear call, values can overlap the other calls; inactive = mostly above about 0.92. The list shows a part of the results.

Assay: chemical genetic growth profiling, strain panel (AID 1159580);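 note: tested at 20 µM; growth read once vehicle control cultures reached saturation at 30 °C; 1 = growth at the plate median or of vehicle wells; lower values mean less growth of the strain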
Settings: S. cerevisiae deletion strains, growth OD

Measured: normalized growth

CC(=O)OC1CCC2(C)C3CC(=O)C4(C)C(CC5OC6(CCC(C)CO6)[C@@H](C)C54)C3CC[C@H]2C1 (stereo not given in full)
inactive: locus YAL013W, strain DEP1, hits give low values 0.982 | locus YAL021C, strain ccr4, hits give low values 0.987 | locus YAL026C, strain drs2, hits give low values 0.991 | locus YAL030W, strain snc1, hits give low values 0.981 | locus YBL061C, strain skt5, hits give low values 0.982 | locus YBR009C, strain hhf1, hits give low values 0.991 | locus YBR021W, strain FUR4, hits give low values 1.07 | locus YBR023C, strain chs3, hits give low values 0.994 | locus YBR171W, strain sec66, hits give low values 0.984 | locus YBR229C, strain ROT2, hits give low values 0.99 | locus YBR231C, strain swc5, hits give low values 1.01 | locus YBR279W, strain paf1, hits give low values 0.987 | locus YCL011C, strain gbp2, hits give low values 0.979 | locus YCL016C, strain dcc1, hits give low values 0.98 | locus YCL029C, strain bik1, hits give low values 0.963 | locus YCL069W, strain vba3, hits give low values 1.01 | locus YCR088W, strain abp1, hits give low values 0.994 | locus YDL005C, strain med2, hits give low values 0.975 | locus YDL035C, strain GPR1, hits give low values 1.01 | locus YDL040C, strain nat1, hits give low values 0.99 | locus YDL074C, strain BRE1, hits give low values 0.983 | locus YDL101C, strain DUN1, hits give low values 0.992 | locus YDL185W, strain tfp1, hits give low values 0.952 | locus YDL192W, strain arf1, hits give low values 0.986 | locus YDR001C, strain nth1, hits give low values 0.988 | locus YDR069C, strain doa4, hits give low values 0.968 | locus YDR101C, strain arx1, hits give low values 1 | locus YDR137W, strain rgp1, hits give low values 0.973 | locus YDR159W, strain sac3, hits give low values 1.03 | locus YDR162C, strain NBP2, hits give low values 0.972 | locus YDR195W, strain ref2 0.942 | locus YDR297W, strain sur2, hits give low values 0.978 | locus YDR318W, strain mcm21, hits give low values 0.996 | locus YDR334W, strain swr1, hits give low values 0.985 | locus YDR335W, strain msn5, hits give low values 0.978 | locus YDR388W, hits give low values 0.978 | locus YDR392W, strain spt3, hits give low values 1.01 | locus YDR502C, strain sam2, hits give low values 0.971 | locus YEL003W, strain gim4, hits give low values 0.986 | locus YEL037C, strain rad23, hits give low values 0.998 | locus YEL061C, strain CIN8 (second series), hits give low values 0.999 | locus YER015W, strain faa2, hits give low values 0.988 | locus YER016W, strain bim1, hits give low values 0.96 | locus YER110C, hits give low values 0.97 | locus YER111C, strain swi4, hits give low values 0.995 | locus YER155C, strain BEM2 (second series), hits give low values 0.999 | locus YER155C, strain BEM2, hits give low values 1.01 | locus YER167W, strain BCK2, hits give low values 1.01 | locus YFR010W, strain ubp6, hits give low values 1 | locus YGL078C, strain dbp3, hits give low values 0.988 | locus YGL086W, strain mad1, hits give low values 0.993 | locus YGL167C, strain pmr1, hits give low values 0.99 | locus YGL173C, strain kem1, hits give low values 1.01 | locus YGL227W, strain vid30, hits give low values 0.974 | locus YGL240W, strain doc1, hits give low values 0.98 | locus YGL248W, strain PDE1, hits give low values 0.991 | locus YGL253W, strain hxk2, hits give low values 0.976 | locus YGR078C, strain PAC10, hits give low values 0.986 | locus YGR135W, strain pre9, hits give low values 0.977 | locus YGR252W, strain gcn5, hits give low values 0.986 | locus YHR013C, strain ard1, hits give low values 0.957 | locus YHR027C, strain rpn1, hits give low values 0.982 | locus YHR030C, strain SLT2, hits give low values 0.977 | locus YHR079C, strain IRE1 (second series), hits give low values 0.987 | locus YHR079C, strain IRE1, hits give low values 1.01 | locus YHR094C, strain hxt1, hits give low values 0.975 | locus YHR129C, strain ARP1, hits give low values 0.982 | locus YHR142W, strain chs7, hits give low values 0.955 | locus YHR200W, strain rpn10, hits give low values 0.993 | locus YIL066C, strain RNR3, hits give low values 0.988 | locus YIL073C, strain SPO22, hits give low values 0.931 | locus YIL125W, strain kgd1, hits give low values 0.974 | locus YIR030C, strain dcg1, hits give low values 0.988 | locus YJL092W, strain hpr5, hits give low values 0.985 | locus YJL095W, strain BCK1 (second series), hits give low values 0.981 | locus YJL095W, strain BCK1, hits give low values 0.962 and 1 | locus YJL115W, strain asf1, hits give low values 0.958 | locus YJL129C, strain trk1, hits give low values 0.969 | locus YJL134W, strain LCB3, hits give low values 0.99 | locus YJL154C, strain vps35, hits give low values 0.986 | locus YJL164C, strain tpk1, hits give low values 0.993 | locus YJL166W, strain qcr8, hits give low values 0.965 | locus YJL168C, strain set2, hits give low values 0.983 | locus YJL187C, strain SWE1 (second series), hits give low values 0.977 | locus YJR066W, strain TOR1, hits give low values 0.934 | locus YJR075W, strain HOC1, hits give low values 0.988 | locus YKL009W, strain mrt4, hits give low values 0.983 | locus YKL068W, hits give low values 0.981 | locus YKL085W, strain MDH1 (second series), hits give low values 0.988 | locus YKL085W, strain MDH1, hits give low values 0.988 | locus YKL160W, strain elf1, hits give low values 0.964 | locus YKR001C, strain vps1, hits give low values 0.992 | locus YKR026C, strain gcn3, hits give low values 1 | locus YKR091W, strain srl3, hits give low values 0.964 | locus YLL001W, strain dnm1, hits give low values 1.01 | locus YLL026W, hits give low values 0.977 | locus YLL041C, strain sdh2, hits give low values 0.992 | locus YLR027C, strain aat2, hits give low values 0.965 | locus YLR039C, strain RIC1, hits give low values 0.994 | locus YLR058C, strain SHM2, hits give low values 0.982 | locus YLR102C, strain apc9, hits give low values 0.972 | locus YLR113W, strain HOG1, hits give low values 0.976 | locus YLR221C, strain rsa3, hits give low values 1.01 | locus YLR258W, strain gsy2, hits give low values 0.961 | locus YLR262C, strain YPT6 (second series), hits give low values 0.974 | locus YLR268W, strain sec22, hits give low values 0.984 | locus YLR320W, strain mms22, hits give low values 1.03 | locus YLR342W, strain FKS1 (second series), hits give low values 1.03 | locus YLR342W, strain FKS1, hits give low values 0.975 | locus YLR357W, strain rsc2, hits give low values 0.964 | locus YLR370C, strain arc18, hits give low values 0.973 | locus YLR371W, strain rom2, hits give low values 0.992 | locus YLR384C, strain iki3, hits give low values 0.983 | locus YLR418C, strain cdc73, hits give low values 1.02 | locus YML016C, strain PPZ1, hits give low values 1.01 | locus YML032C, strain rad52, hits give low values 0.996 | locus YML120C, strain ndi1, hits give low values 0.989 | locus YML124C, strain tub3, hits give low values 0.982 | locus YMR058W, strain fet3, hits give low values 0.979 | locus YMR078C, strain ctf18, hits give low values 0.986 | locus YMR125W, strain sto1, hits give low values 0.986 | locus YMR129W, hits give low values 0.975 | locus YMR205C, strain PFK2, hits give low values 1 | locus YMR223W, strain ubp8, hits give low values 0.981 | locus YMR231W, strain pep5, hits give low values 0.989 | locus YMR263W, strain SAP30, hits give low values 0.979 | locus YMR307W, strain GAS1, hits give low values 1.06 | locus YNL067W, strain RPL9B, hits give low values 0.967 | locus YNL071W, strain lat1, hits give low values 1 | locus YNL153C, strain GIM3, hits give low values 0.973 | locus YNL183C, strain NPR1, hits give low values 0.956 | locus YNL209W, strain ssb2, hits give low values 1 | locus YNL233W, strain BNI4, hits give low values 0.989 | locus YNL248C, strain rpa49, hits give low values 0.955 | locus YNL250W, strain rad50, hits give low values 0.969 | locus YNL271C, strain bni1, hits give low values 0.994 | locus YNL298W, strain CLA4, hits give low values 0.973 | locus YNL307C, strain MCK1, hits give low values 0.974 | locus YNL322C, strain KRE1 (second series), hits give low values 0.98 | locus YNR049C, strain mso1, hits give low values 0.966 | locus YNR052C, strain pop2, hits give low values 0.976 | locus YOL006C, strain TOP1, hits give low values 1.06 | locus YOL012C, strain htz1 0.635 | locus YOL147C, strain pex11, hits give low values 0.965 | locus YOR001W, strain rrp6, hits give low values 1.03 | locus YOR061W, strain CKA2, hits give low values 0.997 | locus YOR069W, strain VPS5, hits give low values 0.99 | locus YOR070C, strain gyp1, hits give low values 0.993 | locus YOR080W, strain dia2, hits give low values 0.974 | locus YOR083W, strain WHI5, hits give low values 0.974 | locus YOR106W, strain vam3, hits give low values 0.963 | locus YOR136W, strain idh2, hits give low values 0.981 | locus YOR144C, strain elg1, hits give low values 0.982 | locus YOR184W, strain ser1, hits give low values 1.01 | locus YOR231W, strain MKK1, hits give low values 0.988 | locus YOR265W, strain rbl2, hits give low values 0.968 | locus YOR270C, strain vph1, hits give low values 0.999 | locus YOR290C, strain snf2, hits give low values 0.96 | locus YOR316C, strain cot1, hits give low values 0.97 | locus YPL051W, strain arl3, hits give low values 0.977 | locus YPL078C, strain atp4, hits give low values 0.979 | locus YPL106C, strain sse1, hits give low values 0.986 | locus YPL240C, strain hsp82, hits give low values 0.982 | locus YPL241C, strain CIN2, hits give low values 0.994 | locus YPL256C, strain CLN2, hits give low values 0.993 | locus YPR119W, strain clb2, hits give low values 0.995 | locus YPR141C, strain kar3, hits give low values 0.97 | locus YPR163C, strain tif3, hits give low values 0.962 | locus YPR167C, strain met16, hits give low values 0.988 | strain wtn01, hits give low values 0.985
